A selection: hits, their analogues and other compounds. The true share with any hit is near 31%.
CYP2C9 inh: blocks human cytochrome P450 2C9; P11712; CYP2C9 Supersomes, luciferin-H conversion, luminescence; inhibition, % at 5 µM; 96,000 compounds, 20% hits; AID 777;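 active = blocking of liver enzyme CYP2C9 beyond about 50% at 5 µM, limit read from the data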
Target sequence (P11712 whole entry, looked up): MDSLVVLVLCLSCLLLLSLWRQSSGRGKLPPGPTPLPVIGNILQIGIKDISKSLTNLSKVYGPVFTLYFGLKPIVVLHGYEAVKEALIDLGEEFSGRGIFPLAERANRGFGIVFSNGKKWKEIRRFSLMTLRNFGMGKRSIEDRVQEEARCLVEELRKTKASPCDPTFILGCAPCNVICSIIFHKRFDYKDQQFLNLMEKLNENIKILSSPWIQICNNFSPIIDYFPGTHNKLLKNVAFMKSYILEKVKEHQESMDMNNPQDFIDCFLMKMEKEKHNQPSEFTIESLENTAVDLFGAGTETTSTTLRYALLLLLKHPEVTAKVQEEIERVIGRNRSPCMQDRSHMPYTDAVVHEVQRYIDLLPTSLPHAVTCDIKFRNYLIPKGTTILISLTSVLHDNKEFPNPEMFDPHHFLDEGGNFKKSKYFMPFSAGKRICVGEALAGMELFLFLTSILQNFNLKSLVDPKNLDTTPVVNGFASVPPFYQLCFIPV
CYP2C19 act: activators of human cytochrome P450 2C19 | 96,000 tested, under 10 active | P33261 | recombinant CYP2C19, luciferin-H EGE luminescence; hits give high values; 0 = fully inhibited enzyme, 1 = untreated enzyme | AID 1025 | activation factor at 5 µM;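 active = activation factor of at least 2 at 5 µM in the primary screen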
CYP2C19 inhib: blocks human cytochrome P450 2C19; P33261; CYP2C19 Supersomes, luciferin-H EGE luminescence, 30 min; inhibition, % at 5 µM; 96,000 compounds, 21% hits; AID 778;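 active = CYP2C19 inhibition above a set limit at 5 µM in the primary screen, cut at about 50% in these data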
CYP2C9 activ: increases human cytochrome P450 2C9 activity; recombinant CYP2C9, luciferin-H conversion, luminescence; hits give high values; factor 1 = untreated enzyme, 0 = blocked; activation factor at 5 µM; 96,000 compounds, 1.4% hits;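 active = activation factor of 2 or more for CYP2C9 at a 5 µM dose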
PLAP activator: activators of human placental alkaline phosphatase; P05187; purified PLAP enzyme, luminescent substrate read-out; hits give high values; activation fold at 20 µM; 96,000 compounds, 1.2% hits; AID 696; in the data active = activation fold above about 2
A number is an active result; - = inactive; . = not tested or not shown.

SMILES | CYP2C9 inh | CYP2C19 act | CYP2C19 inhib | CYP2C9 activ | PLAP activator
O=C(OCC1CC(c2ccccn2)=NO1)c1ccc(Br)cc1 (stereo not drawn) | 82 | - | 77 | - | -
COc1ccc(-c2nnn(CC(=O)c3ccccc3)n2)cc1OC | - | - | 59.3 | - | -
COC(=O)c1ccc(CON2C(=O)c3ccccc3C2=O)cc1 | - | - | - | - | -
CCCOc1ccc(S(=O)(=O)NCc2ccc(OC)cc2)cc1 | - | - | 58.1 | - | -
O=C(CSc1ccc(C(F)(F)F)cc1[N+](=O)[O-])Nc1ccccc1 | - | - | - | - | -
O=C(CSc1nnc(-c2ccc(Br)cc2)o1)Nc1cccc2ccccc12 | 74.0 | - | 70.1 | - | -
COc1ccc(C(=O)NCc2ccccc2)cc1S(=O)(=O)N1CCCc2ccccc21 | 54.9 | - | - | - | -
CCN(CC)S(=O)(=O)c1ccc(NC(=O)c2ccc(NS(C)(=O)=O)cc2)cc1 | - | - | - | - | -
Cc1nn2c(-c3ccncc3)nnc2c2ccccc12 | - | - | 85.2 | - | -
CCOc1ccc(OCC)c(NC(=O)c2[nH]c(C)c(C(C)=O)c2C)c1 | - | - | - | - | -
COc1ccc(-c2ccc(SCC(=O)NCc3ccco3)nn2)cc1 | - | - | - | - | -
CCOC(=O)C1=C(Cc2ccc(OC)cc2)C(=O)c2ccccc2C1=O | 55 | - | 56 | - | -
Cc1ccccc1-n1nc2c(c1NC(=O)c1c(-c3ccccc3Cl)noc1C)CSC2 | 50 | - | - | - | -
CCN(CC)CCNC(=O)C1c2cc(OC)c(OC)cc2C(=O)N2CCc3ccccc3C12 (stereo not drawn) | 76.5 | - | - | - | -
C/C(=C(\C#N)C(=O)NC1CCCCC1)N(C)C | - | - | - | - | -
Fc1c(F)c(F)c(CSc2nc3ccccc3[nH]2)c(F)c1F | - | - | - | - | -
O=C(NCCO)c1cccc(Cl)c1 | - | - | - | - | -
CC(C)(C)NC(=O)C(c1ccccc1)N(C(=O)c1csnn1)C1CC1 (stereo not drawn) | - | - | - | - | -
CCOC(=O)C1C(=O)N(C(=O)c2cncc(Br)c2)CC1c1ccccc1 (stereo not drawn) | - | - | 83.7 | - | -
CC(C)CC(NC(=O)C1CCC(C)CC1)C(=O)NCc1cccnc1 (stereo not drawn) | 54 | - | - | - | -
CN(C)S(=O)(=O)c1ccc(C(=O)Nc2ccc(OCC(=O)N3CCOCC3)cc2)cc1 | - | - | - | - | -
CCOc1ccc(CC2c3cc(OCC)c(OCC)cc3CCN2C(=O)c2cc(OC)c(OC)c(OC)c2)cc1OCC (stereo not drawn) | 60 | - | 65 | - | -
Cc1cccc(-c2nc(CS(=O)CC(=O)NCC3CCCO3)c(C)o2)c1 (stereo not drawn) | - | - | - | - | -
Cn1c(N)c(C(=O)COC(=O)C2(c3cccc(F)c3)CCCC2)c(=O)n(C)c1=O | - | - | - | - | -
CCN1CC2=C(OC(N)=C(C#N)C2c2cccs2)/C(=C\c2cccs2)C1 (stereo not drawn) | - | - | - | - | -
SMILES | CYP2C9 inh | CYP2C19 act | CYP2C19 inhib | CYP2C9 activ | PLAP activator
CCCS(=O)(=O)C(=C(Nc1ccccc1)Nc1ccccc1)S(=O)(=O)CCC | - | - | - | - | -
O=S(=O)(CCSc1nc2ccccc2o1)c1nc2ccccc2s1 | 89 | - | 82 | - | -
CCOC(=O)c1c(N)sc2c1CCC(CC)C2 (stereo not drawn) | - | - | - | - | -
C/C(NC1CCCCC1)=C(/C#N)C(=O)NCCN1CCOCC1 | - | - | - | - | -
CCOC(=O)C1CCCN(C(=O)CN2CCN(Cc3ccc(Cl)cc3)C2=O)C1 (stereo not drawn) | - | - | - | - | -
Cn1c(SCc2ccon2)nc2ccccc2c1=O | - | - | - | - | -
C/C=C(\CS(=O)(=O)c1ccccc1)S(=O)(=O)c1ccccc1 | - | - | 87 | - | -
CCc1cccc(CC)c1N(COC)C(=O)Cn1c(CO)nc2ccccc21 | 51 | - | - | - | -
CC(/C=N/Nc1nnc2c(n1)[nH]c1ccccc12)=C\c1ccco1 | - | - | 80 | - | -
CCOc1ccccc1C1CC(=O)NC(SCC)=C1C#N (stereo not drawn) | - | - | - | - | -
CCNC(=O)Cc1ccc(NS(=O)(=O)c2ccc(F)cc2)cc1 | 52.6 | - | - | - | -
OC(Cn1cncn1)c1ccc(Cl)cc1 (stereo not drawn) | 58 | - | 95 | - | -
COC(=O)c1cc2sccc2n1CC(=O)N1CCCc2ccccc21 | 69 | - | 83 | - | -
N#Cc1cc2sc3nc4ccccc4n3c2cc1C#N | - | - | - | - | -
O=C(Nc1ccc(N2CCN(C(=O)c3ccco3)CC2)c(Cl)c1)c1c(F)c(F)c(F)c(F)c1F | 72.6 | - | 68.2 | - | -
Cc1ccsc1-c1nc(CSCC(=O)NCc2ccc3c(c2)OCO3)c(C)o1 | 79 | - | - | - | -
COc1ccccc1NC(=O)C1CCCN(S(=O)(=O)c2cnc[nH]2)C1 (stereo not drawn) | 61.4 | - | 61.9 | - | -
Cc1ccc(N(CC(O)COCc2ccco2)S(=O)(=O)c2ccc(C)cc2)cc1 (stereo not drawn) | 88 | - | 94 | - | -
COc1ccc(CC(=O)Nc2c3c(nn2-c2cccc(C)c2C)CS(=O)C3)cc1OC (stereo not drawn) | - | - | 79 | - | -
O=C(c1cc2sccc2n1Cc1ccccc1)N1CCc2ccccc21 | 63 | - | - | - | -
CN1c2ccccc2C(O)=C(C(=S)Nc2ccc(Cl)cc2)S1(=O)=O | 97 | - | - | - | -
CCN(CC(=O)Nc1ccc2c(c1)OCO2)Cc1nc2ccccc2c(=O)[nH]1 | 81.0 | - | 77.0 | - | .
Cn1c(=O)c2c(nc(SCc3cc4c(cc3Cl)OCO4)n2C)n(C)c1=O | - | - | - | - | -
CCOc1ccc(-n2c(SCC)nc3c(c2=O)SCC3)cc1 | - | - | - | - | -
O=C(c1ccco1)N1CCCSC1=Nc1ccccc1 | - | - | - | - | -
CCS(=O)(=O)NCC(c1cccnc1)N1CCN(c2ccccc2OC)CC1 (stereo not drawn) | - | - | - | - | -
c1ccc(N=P(N2CCOCC2)(N2CCOCC2)N2CCOCC2)cc1 | - | - | - | - | -
COc1ccc(CCNC(=O)COC(=O)c2ccco2)cc1OC | - | - | - | - | -
O=C(Oc1ccc2c(c1)OCO2)c1cc2c(s1)CCC2 | - | - | - | - | -
CC1CCN(S(=O)(=O)c2ccc(Cl)cc2)CC1 | - | - | - | - | -
